Article PMC4336329 (PLoS ONE, 2015)
The whole screen tested about 310,000 compounds, of which about 2,200 (0.71%) showed an effect of 50% or more. The effect is printed as a negative number. For the sample, strong results were picked, then their nearest neighbours and some compounds at random.

Molecular target: human ether-à-go-go-related gene (hERG) potassium channel (human, UniProt Q12809)
Assay: primary screen, population patch clamp on CHO cells stably expressing hERG; higher = less effect of the substance

Sequence of human ether-à-go-go-related gene (hERG) potassium channel (Q12809 whole entry, looked up): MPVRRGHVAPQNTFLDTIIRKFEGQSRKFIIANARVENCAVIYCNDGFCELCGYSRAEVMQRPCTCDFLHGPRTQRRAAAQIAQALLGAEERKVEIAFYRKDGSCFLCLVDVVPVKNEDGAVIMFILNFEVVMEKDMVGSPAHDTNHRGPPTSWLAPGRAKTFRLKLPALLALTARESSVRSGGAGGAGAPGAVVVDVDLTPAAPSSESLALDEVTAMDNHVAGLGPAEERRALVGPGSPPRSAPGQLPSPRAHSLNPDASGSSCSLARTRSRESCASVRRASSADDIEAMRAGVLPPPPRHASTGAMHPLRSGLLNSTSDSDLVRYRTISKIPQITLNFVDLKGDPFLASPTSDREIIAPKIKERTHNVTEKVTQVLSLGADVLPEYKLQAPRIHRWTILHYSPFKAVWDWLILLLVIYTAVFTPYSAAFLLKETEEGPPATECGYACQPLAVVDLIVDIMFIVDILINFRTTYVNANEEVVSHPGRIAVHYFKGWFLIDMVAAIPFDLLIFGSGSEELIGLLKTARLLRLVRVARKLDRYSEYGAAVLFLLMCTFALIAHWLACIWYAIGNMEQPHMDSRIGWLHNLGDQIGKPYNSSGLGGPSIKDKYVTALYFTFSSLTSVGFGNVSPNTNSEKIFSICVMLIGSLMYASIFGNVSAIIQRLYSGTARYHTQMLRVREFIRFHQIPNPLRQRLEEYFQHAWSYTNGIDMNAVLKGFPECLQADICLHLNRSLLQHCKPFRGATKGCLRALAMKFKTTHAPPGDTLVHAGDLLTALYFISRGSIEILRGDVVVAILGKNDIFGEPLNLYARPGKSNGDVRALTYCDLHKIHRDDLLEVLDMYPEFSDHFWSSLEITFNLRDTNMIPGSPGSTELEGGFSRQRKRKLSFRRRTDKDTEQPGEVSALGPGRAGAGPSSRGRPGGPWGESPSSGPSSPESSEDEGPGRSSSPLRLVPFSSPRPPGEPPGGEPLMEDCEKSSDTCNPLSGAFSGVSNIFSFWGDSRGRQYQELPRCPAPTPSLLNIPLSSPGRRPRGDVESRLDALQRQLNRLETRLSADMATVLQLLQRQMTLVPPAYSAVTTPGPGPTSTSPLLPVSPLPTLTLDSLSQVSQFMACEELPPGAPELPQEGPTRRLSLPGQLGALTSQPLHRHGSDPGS

| SMILES | hERG current change (%, negative = inhibition) at 1uM [%] |
| --- | --- |
| COc1ccccc1CC(=O)NCCCc1ccccc1 | 11.2 |
| Cc1cc(NC(=O)c2cc(-c3ccccc3)on2)n(-c2ccccc2)n1 | 7.88 |
| CCN(CC)c1ccc(NC(=O)CN2CCN(CC(=O)Nc3ccccc3OC)CC2)cc1 | -0.407 |
| COc1ccc(-c2csc(N(CCCN(C)C)C(=O)c3cccs3)n2)cc1.Cl | -51.6 |
| CCOc1ccc(CCNC(=O)CN2CCN(Cc3ccccc3F)C2=O)cc1OCC | -0.385 |
| CCOc1ccc(-c2cc(C)[n+](CCN(CC)CC)c(-c3ccc(OCC)cc3)c2)cc1.[O-][Cl+3]([O-])([O-])[O-] | -19.3 |
| CN(CC(=O)Nc1ccc(F)cc1)C(=O)Cn1nnc(-c2ccccc2)n1 | 7.23 |
| COc1ccc(C2CC(=O)C(C=NCCN3CCN(C(C)=O)CC3)=C(O)C2)cc1 (stereo not drawn) | 0.835 |
| Cc1cc(OCCCCOc2ccc(S(N)(=O)=O)c(C)c2)ccc1S(N)(=O)=O | 12.7 |
| O=C(O)c1ccc(NCc2ccc3c(c2)OCO3)cc1 | 10.6 |
| OC(CN1CCN(c2ccc(F)cc2)CC1)c1ccc(Cl)cc1 (stereo not drawn) | 2.87 |
| Cc1cc(-c2ccccc2)cc(C)[n+]1Cc1ccccc1.[O-][Cl+3]([O-])([O-])[O-] | 6.49 |
| CC(C)c1ccc(N(CC(=O)N2CCN(Cc3ccccc3)CC2)S(C)(=O)=O)cc1 | 7.12 |
| Cc1cc(Br)ccc1NC(=O)CN1C(=O)C2CC=CCC2C1=O (stereo not drawn) | 2.16 |
| Nc1nc(CN2CCC(Cc3ccccc3)CC2)nc(Nc2ccccc2)n1 | -87.4 |
| Fc1ccc(NC(=S)NCCN2CCOCC2)c(F)c1F | 12.2 |
| CCCCc1ccc(NC(=O)C(=O)NCCN2CCN(Cc3ccc([N+](=O)[O-])cc3)CC2)cc1 | -6.8 |
| CSc1ccc(/C=N/NC(=O)CN2CCN(Cc3ccccc3)CC2)cc1 | -60 |
| CCC(=O)Nc1ccc(NC(=O)c2cc3ccccc3o2)cc1 | -5.21 |
| COc1cc(/C=N/NC(=O)c2ccccc2)ccc1O | -5.66 |
| CC(C)(C)NC(=S)N/N=C\c1ccc(-c2ccc([N+](=O)[O-])cc2)o1 | 13.3 |

| SMILES | hERG current change (%, negative = inhibition) at 1uM [%] |
| --- | --- |
| Cc1cc(C(=O)NC2CCCCC2)on1 | 10.2 |
| Cc1cccc(-c2nc(CN3CCCC(C(=O)NC4CCCC4)C3)c(C)o2)c1 (stereo not drawn) | -26.4 |
| CC1CCN(CCCCOc2ccccc2-c2ccccc2)CC1.O=C(O)C(=O)O | -74.9 |
| COc1cc2c(cc1OC)C(COc1ccccc1OC)N(C(=O)C(C)(C)C)CC2 (stereo not drawn) | 5.43 |
| CN(C)CCCN(C(=O)COc1ccccc1)c1nc2c(Cl)cccc2s1.Cl | -45.5 |
| CCN(CC)Cc1c(O)ccc2occ(C(=O)c3ccc(OC)cc3)c12 | -64.2 |
| Cc1c(C(=O)N2CCN(C(=O)c3ccco3)CC2)sc2nc(-c3ccc(F)cc3)cn12 | -56.7 |
| CCOC(=O)N1CCN(Cc2nc(N)nc(Nc3ccc(OCC)cc3)n2)CC1 | -56 |
| C/C(=N\N1CCN(c2ccc(Cl)cc2)CC1)c1cccs1 | 4.52 |
| CSc1cccc(NC(=S)N(CCCN2CCCC2)Cc2cccs2)c1 | -17.9 |
| C=CCNc1cnn(-c2ccc(C)cc2)c(=O)c1Sc1ccc(C)cc1 | 13.8 |
| Cc1ccccc1OCC(O)Cn1c(=N)n(CCN2CCOCC2)c2ccccc21.Cl (stereo not drawn) | -25.3 |
| CCOC(=O)c1sc2nc(C)nc(NCc3cccnc3)c2c1C | 10.8 |
| COC(=O)/C(=C1/Oc2cc(C)oc(=O)c2S1)C(F)(F)F | 13.6 |
| O=C(O)CC(c1cccc(O)c1)N1Cc2ccccc2C1=O (stereo not drawn) | 12 |
| Cc1cc(=O)n(C)c(=O)n1CCCCOc1cccc([N+](=O)[O-])c1 | 9.25 |
| COc1ccc2cc(C(=O)C3CCCN(Cc4cccc(C)n4)C3)ccc2c1 (stereo not drawn) | 11.2 |
| COc1ccc(Cn2nnnc2C(c2ccc3ncccc3c2)N2CCN(C3CCCCC3)CC2)cc1 (stereo not drawn) | -79.3 |
| COc1ccc(CN2CCSc3sccc3C2=O)cc1 | 3.85 |
| CCC1CCC(N2CCN(c3ccc([N+](=O)[O-])cc3)CC2)CC1 (stereo not drawn) | -74.5 |
| CC1C(=O)N2CCCc3cc(NC(=O)C(=O)NCc4ccccn4)cc1c32 (stereo not drawn) | 8.33 |

| SMILES | hERG current change (%, negative = inhibition) at 1uM [%] |
| --- | --- |
| Cc1ccc(Cn2c(SCC(=O)N(C)C3CCS(=O)(=O)C3)nc3ccccc3c2=O)cc1 (stereo not drawn) | -41.9 |
| O=C(O)C(=O)O.O=C(c1ccccc1)c1ccc(OCC(O)CNCc2ccc(F)cc2)cc1 (stereo not drawn) | -0.143 |
| CCN(CC)CCN1C(=O)c2ccccc2NC1c1ccc(F)cc1 (stereo not drawn) | -30.5 |
| [O-][Cl+3]([O-])([O-])[O-].c1ccc(-c2cc(-c3ccccc3)[n+](-c3ccccc3)c(-c3ccccc3)c2)cc1 | -27.7 |
| COc1ccc(S(=O)(=O)N(C)CC(=O)N2CCOCC2)cc1 | -2.22 |
| Fc1cccc(Cl)c1Cn1nnc2c(N3CCC4(CC3)OCCO4)ncnc21 | 13.7 |
| O=C(O)C(=O)O.O=C(c1ccccc1)N1CCN(Cc2ccccc2)CC1 | 2.81 |
| Cc1ccc2c(c1)N(C(=O)CCC(=O)NCCCN1CCN(C)CC1)CCO2 | 7.21 |
| CCC(C)(C(=O)NC1CCCCC1)N(C)C(=O)c1ccccn1 (stereo not drawn) | 4.4 |
| CCc1ccc(CN(C)C(=O)C2CCC(=O)N(CCc3ccc(OC)cc3)C2)nc1 (stereo not drawn) | -57.9 |
| COc1ccc(N2CCN(C(=O)c3ccc(C)c(NC(=O)c4ccco4)c3)CC2)cc1 | -53.7 |
| CSc1ccc(CN2CCN(Cc3ccc([N+](=O)[O-])cc3)CC2)cc1.O=C(O)C(=O)O | -70.5 |
| CC(=O)CCC(=O)NCCc1ccccc1F | 5.68 |
| C[C@]1(C(=O)NCCc2c[nH]c3ccccc23)C=C[C@@H](Cc2ccccc2)N1C(=O)c1ccccc1 | 7.98 |
| Cc1nc2ccccc2c(=O)n1Cc1ccc([N+](=O)[O-])cc1 | -64.8 |
| CCOC(=O)CSc1nc2c(c(=O)[nH]c(=O)n2C)n1C/C=C(/C)Cl | -7.88 |
| Brc1ccccc1OCCCN1CCCCCC1.O=C(O)C(=O)O | -59.2 |
| COc1cccc(OCC(=O)NNC(=O)c2cccs2)c1 | 9.89 |
| COc1ccc(-n2c(=O)c3c4c(sc3n3c(=S)[nH]nc23)CCC4)cc1 | 9.01 |
| CC(=O)c1cccc(OCC(O)CN2CC=C(c3ccccc3)CC2)c1.O=C(O)C(=O)O (stereo not drawn) | -50 |
| CS(=O)(=O)N1CCN(c2ccccc2NC(=O)c2ccc3c(c2)OCCO3)CC1 | 9.09 |

| SMILES | hERG current change (%, negative = inhibition) at 1uM [%] |
| --- | --- |
| Cn1c(N)c(C(=O)COC(=O)c2ccccc2NCc2ccco2)c(=O)n(C)c1=O | 9.3 |
| CCCCCCCCCCOC(=O)Cn1c(COc2ccccc2OC)[n+](C)c2ccccc21.[Cl-] | -33.2 |
| CC(Sc1nnc(Nc2ccccc2F)s1)C(=O)NC1CC1 (stereo not drawn) | 3 |
| CCOc1cc(NC(=S)NCCCN2CCOCC2)c(OCC)cc1NC(=O)c1ccccc1 | 16.1 |
| c1ccc(CN2CCN(Cc3c[nH]c4ccccc34)CC2)cc1 | 15.3 |
| Cc1ccc(CN2CCN(Cc3cc4ccccc4o3)CC2CCO)cc1 (stereo not drawn) | -12.5 |
| Cl.OC(COCc1ccc2c(c1)OCO2)CN1CCN(Cc2ccccc2)CC1 (stereo not drawn) | -8.65 |
| O=C(NC1CCCCC1)C(c1ccncc1)N(C(=O)Cn1nnc(-c2cccs2)n1)C1CCCC1 (stereo not drawn) | -4.68 |
| CN(C(=O)c1ccc(OC2CCN(S(=O)(=O)N(C)C)CC2)cc1)C1CCCCC1 | -1.59 |
| CC(=O)c1cc2c(cc1NC(=O)CSc1nc3ccccc3[nH]1)OCO2 | -2.99 |
| C/C(=N\NC(=O)c1cc(C)[nH]n1)c1ccc(-c2ccccc2)cc1 | 13.7 |
| CC(C)(C)OC(=O)N/N=C\c1ccc(OC(=O)c2ccco2)cc1 | 10.8 |
| CC(=O)N1CCN(c2ccc(NC(=O)c3ccc(Br)o3)cc2Cl)CC1 | -1.25 |
| Cc1ccnc(SCc2ccc([N+](=O)[O-])cc2)n1 | -1.04 |
| COc1ccc2c(c1)CC1(CN2C)C(=O)NC(=O)N(CCc2ccccc2)C1=O (stereo not drawn) | -6.39 |
| CCN(Cc1ccncc1)C(=O)c1cc(COc2c(F)cccc2F)on1 | -8.09 |
| Cn1cnnc1SCc1ccccc1Br | 12.6 |
| O=C(N/N=C(/c1ccccc1)c1ccncc1)c1ccc2c(c1)OCO2 | 2.11 |
| Cc1ccc(-c2csc(N(CCCN3CCOCC3)C(=O)c3ccco3)n2)cc1.Cl | -4.11 |
| CCNC(=O)OCCC12CC3CC(CC(C3)C1)C2 | 11.6 |
| O=C(O)C(=O)O.O=[N+]([O-])c1cccc(CN2CCN(Cc3ccc(Cl)cc3)CC2)c1 | -27.2 |
